Bioassay records: PubChem, National Center for Advancing Translational Sciences (NCATS)
IL1B secr inh – inflammasome signaling inhibition, IL-1 beta readout. THP-1 LPS/ATP IL-1B secretion, AlphaLISA, 16 h; hits give low values. activity change, % at 57.5 µM. 360,000 compounds, 4.7% hits. AID 743279; in the data active = activity change below about -50%; inconclusive = mostly about -30% to -49%
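THP-1 cells pretreated 1 hr with compounds (up to 57.5 uM final), then stimulated with LPS (250 ng/mL final) plus ATP (1.25 mM final); secreted IL-1B measured by AlphaLISA after 16 hr, decreased signal indicating inhibition.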
KB-V1 MDR tox – KB-V1 MDR subline cytotoxicity | KB-V1 MDR cells viability, CellTiter-Glo, 72 h | Potency, µM (top dose mostly 46.1 µM), actives largely listed as cytotoxic | 400,000 compounds, 3.4% hits; also: nearly all actives have a fitted effect of over 60% in size
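Luminescent ATP read-out (CellTiter-Glo, 10 min) measures survival of drug-selected KB-V1 MDR cells after 72 h, 37 degrees C compound exposure. Medium: phenol-red-free DMEM, 10% FBS. Values from fitted concentration-response curves.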
SW480 rerep – induces DNA re-replication in SW480 colon adenocarcinoma cells; 340,000 compounds, 1.8% hits; SW480 DNA re-replication, Hoechst DNA content imaging, 48 h; Potency, µM (series often up to 46.1 µM), hits mostly activators; AID 624297; also: nearly all actives have a fitted effect of over 55% in size
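SW480 cells exposed to compounds for 48 hr at 37 C, 5% CO2, then Hoechst-stained 40 min. Nuclear DNA content imaged by fluorescence scanning (405 nm excitation, 500-530 nm emission); re-replication scored as increased high-intensity nuclei.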
KB-3-1 tox – kills parental KB-3-1 adenocarcinoma cells | KB-3-1 viability, CellTiter-Glo ATP luminescence, 72 h | Potency, µM (series often up to 46.1 µM), hits mostly cytotoxic | 400,000 compounds, 1.4% hits | AID 1347075; also: nearly all actives have a fitted effect of over 60% in size
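Cytotoxicity in the drug-sensitive parental line KB-3-1 was scored as loss of CellTiter-Glo luminescence following 72 h incubation with compound. Values come from curve fitting of normalized concentration-response data.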
MCF10A rerep – induces DNA re-replication in MCF 10a normal breast cells | AID 624296 | Potency, µM (doses to about 46.1 µM), actives largely listed as activators | MCF 10A DNA re-replication, Hoechst nuclear intensity, 48 h | 350,000 compounds, 2.9% hits; also: nearly all actives have a fitted effect of over 50% in size
Each line names hits and unclear results; the compound was inactive in the other large screens. An excerpt weighted towards active compounds, which were near 9.9% of everything screened. Unless noted, calls follow the shape of the dose curve; as a rule, active = well fitted curve in the direction sought with a large enough effect; inconclusive = small, poorly fitted or top-dose-only effect, or another doubt; inactive = no such curve, though single readings can be large; an effect the other way counts as inactive or inconclusive.

O=C1N(c2ccccc2C(F)(F)F)O[C@@]1(c1ccccc1)C1CCCCC1	SW480 rerep inconclusive, MCF10A rerep 21µM
Cc1nnc(SCc2cc(=O)oc3ccc4ccccc4c23)n1Cc1ccccc1	KB-V1 MDR tox 16µM
Cc1cccc(C)c1NC(=O)C(c1ccccc1F)n1c(=O)c(-c2ccccc2)nc2ccccc21 (centres undefined)	none (no result: SW480 rerep, MCF10A rerep)
O=C(NCCNc1ccc([N+](=O)[O-])cc1)c1ccco1	none
Brc1ccc2nc(-c3ccncc3)c(NC3CCCC3)n2c1	SW480 rerep inconclusive
COc1ccc(C(=O)/C=C/c2cn(CC(O)CN3CCN(C)CC3)c3ccccc23)cc1OC (centres undefined)	SW480 rerep 23.1µM, MCF10A rerep 10.3µM (no result: IL1B secr inh)
O=C1OC(/C(=C\Nc2ccccc2)[N+](=O)[O-])c2ccccc21 (centres undefined)	IL1B secr inh -104
Cc1ccc(C(=O)NCC(c2ccc3c(c2)OCO3)N2CCOCC2)cc1 (centres undefined)	none (no result: IL1B secr inh, SW480 rerep, MCF10A rerep)
COc1ccc(CC(=O)Nc2cccc(S(=O)(=O)N3CCCCCC3)c2)cc1OC	KB-V1 MDR tox 1.8µM, KB-3-1 tox 2.9µM
O=C(O)c1cc(/C=C/c2ccc(N3CCOCC3)cc2)nc2ccccc12	KB-V1 MDR tox 10.3µM
COc1ccc(CNC(=O)CN2C(=O)C3CCCN3c3ncc(Cl)cc32)cc1 (centres undefined)	none
Cc1ccc(C(=O)O)cc1N1C(=O)c2cccc3c([N+](=O)[O-])ccc(c23)C1=O	SW480 rerep inconclusive, KB-3-1 tox inconclusive, MCF10A rerep 18.4µM
COC(=O)Nc1ccc(S(=O)(=O)N2c3ccccc3CCC2C)cc1 (centres undefined)	KB-V1 MDR tox 4.11µM, KB-3-1 tox 7.31µM
COc1cc([C@H]2OC[C@H]3[C@@H]2CO[C@@H]3c2ccc(O[C@H]3O[C@H](CO)[C@@H](O)[C@H](O)[C@H]3O)c(OC)c2)ccc1O[C@@H]1O[C@H](CO)[C@@H](O)[C@H](O)[C@H]1O	MCF10A rerep inconclusive
CC1CCCCN1S(=O)(=O)c1ccc(C(=O)Nc2ccccc2-c2nc3ccccc3[nH]2)cc1 (centres undefined)	KB-V1 MDR tox 23µM, KB-3-1 tox inconclusive
CC(C)n1c(=O)c2c(O)cc(=O)oc2c2ccccc21	KB-V1 MDR tox 6.5µM, MCF10A rerep inconclusive
O=C(c1ccc(CS(=O)Cc2ccc(Cl)cc2)o1)N1CCN(c2ccccn2)CC1 (centres undefined)	IL1B secr inh -62, KB-V1 MDR tox inconclusive
CN(C(=O)CN1CCN(c2cnn(-c3ccccc3)c(=O)c2Cl)CC1)C1CCS(=O)(=O)C1 (centres undefined)	none
Cc1cc(C(=O)COC(=O)c2ccc(O)cc2O)c(C)n1-c1ccc(OC(F)F)cc1	KB-V1 MDR tox inconclusive, KB-3-1 tox 16.4µM, MCF10A rerep inconclusive
CCc1ccccc1NC(=S)N(Cc1ccc(OC)cc1)CC1CCC(C(=O)O)CC1 (centres undefined)	none
CCc1nc2ccc(C(=O)Nc3cc(-c4ccccc4)ccc3OC)cn2c1N(C)Cc1nccs1	IL1B secr inh -80, KB-3-1 tox inconclusive (no result: SW480 rerep, MCF10A rerep)
CC(=O)CC1OC(=O)C(Br)=C1NCc1ccccc1 (centres undefined)	IL1B secr inh -99.8, SW480 rerep inconclusive, MCF10A rerep 2.59µM
O=C(/C=C/c1cn(CC(O)CN2CCCCC2)c2ccccc12)c1ccccc1 (centres undefined)	IL1B secr inh -86.7, SW480 rerep 20.6µM, MCF10A rerep 20.6µM
C=CCn1c(C)c(C(C)=O)c(N2CCN(C(c3ccccc3)c3ccccc3)CC2)nc1=S	KB-V1 MDR tox inconclusive
Cc1ccc(CS(=O)Cc2ccc(C(=O)N3CCN(C4CCCCC4)CC3)o2)cc1 (centres undefined)	none
Cc1cc(N2C(=O)CCC2=O)ccc1NC(=O)c1cccs1	none
O=C(NCCOc1ccccc1)C1Nc2ccc(C(F)(F)F)cc2C2c3ccccc3CC12 (centres undefined)	IL1B secr inh -74, KB-3-1 tox inconclusive, MCF10A rerep inconclusive
Cc1ccccc1NC(=O)N1CCCC(c2nc(-c3ccc(F)cc3)no2)C1 (centres undefined)	KB-V1 MDR tox 14.6µM
CC[C@@H](C)[C@@H]1CN([C@@H](C)CN2CCC[C@H]2CN2C(N)=NC[C@@H]2Cc2ccccc2)C(=N)N1CCc1ccc(Cl)c(Cl)c1	none
COc1ccc2cc(C(=O)C3CCCN(Cc4cccc(C)n4)C3)ccc2c1 (centres undefined)	IL1B secr inh -109, SW480 rerep inconclusive, MCF10A rerep inconclusive
O=C(CSc1nc2ccccc2c(=O)[nH]1)c1ccc(O)cc1O	none
O=c1c(N2CCN(c3cccc(C(F)(F)F)c3)CC2)csc2ccccc12	none (no result: IL1B secr inh, SW480 rerep, MCF10A rerep)
O=c1cc(-c2ccccc2)nc2cc(-c3ccc(Br)cc3)[nH]n12	MCF10A rerep 3.3µM
CN(CC(=O)Nc1ccc(F)cc1)C(=O)c1cc(-c2cccs2)nn1-c1ccccc1	MCF10A rerep inconclusive
COc1ccc(C(=O)C(=O)N2CCN(c3ccccc3F)CC2)cc1	KB-V1 MDR tox inconclusive (no result: SW480 rerep, MCF10A rerep)
Cc1cccc(NC(=O)CSc2nncn2-c2ccccn2)c1	KB-V1 MDR tox inconclusive
C=CCC[C@H](Cc1ccc(F)cc1)C(=O)OC[C@@H](Cc1c[nH]c2ccccc12)NC(=O)[C@@H](CC=C)CC(=O)N(CCO)Cc1ccccc1	IL1B secr inh -62, KB-V1 MDR tox inconclusive, SW480 rerep inconclusive, KB-3-1 tox inconclusive, MCF10A rerep inconclusive
CCOC(=O)c1ccc(NC(=O)CN(C)S(=O)(=O)c2ccc(Br)s2)cc1	IL1B secr inh -71.7, MCF10A rerep inconclusive
Nn1c(-c2cccs2)nc2sc3c(c2c1=O)CCCC3	KB-V1 MDR tox inconclusive
O=C(NNc1nc2cc3c(cc2s1)OCCO3)c1ccc(F)cc1	KB-V1 MDR tox inconclusive, KB-3-1 tox inconclusive, MCF10A rerep 0.26µM
CCOC(=O)C1CCCN(C(=O)c2cc(C#N)cs2)CC1 (centres undefined)	none (no result: SW480 rerep, MCF10A rerep)
COc1ccccc1CNC(=O)c1cc2c(=O)oc3ccc(C)cc3c2s1	none (no result: IL1B secr inh, SW480 rerep, MCF10A rerep)
Cc1cnc(NC(=O)c2cccc(S(=O)(=O)N3CCOCC3)c2)s1	none
O=[N+]([O-])c1cc(-c2ccccc2)cc([N+](=O)[O-])c1O	KB-V1 MDR tox 20.6µM, KB-3-1 tox 16.4µM, MCF10A rerep inconclusive
Clc1ccccc1-c1nnc2sc(-c3ccncc3)nn12	none
CCN(CC)CCn1c2c(c(SCC(=O)Nc3nccs3)nc1=O)CCCC2	none
Cc1ccc(C)c(N2CCN(C(=O)CN3C(=O)COc4ccc(S(=O)(=O)N5CCCC5)cc43)CC2)c1	KB-V1 MDR tox inconclusive (no result: IL1B secr inh, SW480 rerep, MCF10A rerep)
